The results in this text go back to PubChem BioAssay (Tox21).

Each structure is given as a SMILES string. Inconclusive results are not listed. Entries that show only a call come without a potency. Some structures have more than one record in an assay (separate samples or runs), and their calls can disagree. The source made the active and inactive calls. The call rests on the fitted dose curve; in most records, active means well fitted activation curve with a large enough effect; inconclusive means small, poorly fitted or top-dose-only effect; inactive means flat fitted curve, though single readings scatter.
Potency means the concentration at half of the fitted maximal effect.

The assay can be described thus: qHTS assay to identify small molecule phospholipidosis (PLD) inducers (AID 1259344). The following applies: HepG2 phospholipidosis, LipidTOX Red imaging, 24 h; series mostly up to 38.3 µM. The source says: National Center for Advancing Translational Sciences [NCATS]
Drug-induced Phospholipidosis (PLD) caused by cationic amphiphilic drugs is characterized by the appearance of unicentric or multicentric-lamellar bodies when viewed under electron microscope. Electron microscopy is the gold standard method for PLD detection, however, this method is time-consuming and labor intensive, making it unsuitable for evaluating a large set of compounds. A cell-based phospholipidosis assay has been developed using the LipidTox reagent in HepG2 cells and miniaturized into a 1536-well plate format. Drug induced phospholipid accumulation is stained with the LipidTox dyes in red color which then is determined using an automated high content screening system.
HepG2 cells are dispensed at 900 cells/3 uL/well into Collagen I-coated 1536-well black-wall/clear-bottom assay plates (Greiner Bio-One, Monroe, NC) using the Multidrop Combi 8 channel dispenser (Thermo Fisher, Waltham, MA, USA). The assay plates are incubated at 37 C for 4 hours to allow the cell attachment. 3 uL of 1:500 LipidTOX Red dye is added using the dispenser, and then 23 nL compounds are added via a Wako Pintool station (Wako Automation, San Diego, CA). Amiodarone, a known PLD inducer, was used as a positive control and DMSO was used as a negative control. The assay plates were then incubated at 37 C for 24 hours.
For fixations, 4 uL of 8% paraformaldehyde fixative solution containing 10 ug/mL Hoechst 33342 in Dulbecco's phosphate-buffered saline (DPBS) is added using a Kalypsys washer/dispenser (Kalypsys, San Diego, CA, USA). After incubation at room temperature for 30 min, the assay plates are washed once with DPBS using a Kalypsys washer/dispenser. The assay plates are then sealed and stored at 4 C before imaging. The fluorescence intensities (595 nm excitation, 615 nm emission for LipidTOX; 352 nm excitation, 461 nm emission for Hoechst 33342) are measured using an ImageXpress Micro Widefield High Content Screening System (Molecular Devices, Sunnyvale, CA, USA) with a 20x Plan Fluor objective. Images are acquired for one site in each well and analyzed with the MetaXpress software (Molecular Devices) using the Transfluor module. Several algorithmic outputs, such as pit count per well, pit count per cell, pit integrated intensity per well, and pit integrated intensity per cell, are used for quantitative image analysis for PLD.
In the case of `Nc1ncn([C@@H]2O[C@H](CO)[C@@H](O)[C@H]2O)c(=O)n1`, the Potency entry is “inactive”.
Consider `Cc1cc2nc3c(=O)[nH]c(=O)nc-3n(C[C@H](O)[C@H](O)[C@H](O)CO)c2cc1C`, for which the Potency entry is “inactive”.
On to `C#C[C@]1(O)CC[C@H]2[C@@H]3CCc4cc(OC)ccc4[C@H]3CC[C@@]21C`, for which the Potency result was “inactive”.
Turning to `COc1ccc(OC)c(C(O)CNC(=O)CN)c1` (stereo not given), the Potency result was “inactive”.
Regarding `C=C(C)C1CC=C(C)CC1` (stereo not given), the Potency result was “inactive”.
For `OC[C@H]1O[C@@H]2O[C@H]3[C@H](O)[C@@H](O)[C@@H](O[C@H]4[C@H](O)[C@@H](O)[C@@H](O[C@H]5[C@H](O)[C@@H](O)[C@@H](O[C@H]6[C@H](O)[C@@H](O)[C@@H](O[C@H]7[C@H](O)[C@@H](O)[C@@H](O[C@H]8[C@H](O)[C@@H](O)[C@@H](O[C@H]1[C@H](O)[C@H]2O)O[C@@H]8CO)O[C@@H]7CO)O[C@@H]6CO)O[C@@H]5CO)O[C@@H]4CO)O[C@@H]3CO`, the Potency result was “inactive”.
On to `Cc1[nH]c(=O)c(C#N)cc1-c1ccncc1`, for which the Potency entry was “inactive”.
`CC(C)(C)NC(=O)[C@H]1CC[C@H]2[C@@H]3CC[C@H]4NC(=O)C=C[C@]4(C)[C@H]3CC[C@]12C`: the Potency entry is “inactive”.
As to `Nc1ccc(S(=O)(=O)Nc2cnc3ccccc3n2)cc1`, the Potency entry is “inactive”.
For the molecule `C[Si](C)(C)O[Si](C)(C)C`, the Potency result was “inactive”.
On to `CN(C)CCC=C1c2ccccc2CCc2ccccc21`, for which the Potency was 7.08 µM (active).
Turning to `Cc1c(OCC(F)(F)F)ccnc1CS(=O)c1nc2ccccc2[nH]1` (stereo not given), the Potency entry was “inactive”.
On to `COC(=O)Nc1nc2ccc(S(=O)c3ccccc3)cc2[nH]1` (stereo not given), for which the Potency result is “inactive”.
For the molecule `CCCCc1oc2ccccc2c1C(=O)c1cc(I)c(OCCN(CC)CC)c(I)c1`, the Potency is 10 µM (active) and the PLD induction was -0.301% [at 7.66 µM] (inactive).
On to `O=C1c2cccc(O)c2C(=O)c2c(O)cccc21`, for which the Potency entry was “inactive”.
On the same count and under the same terms, to `C[C@]12CC[C@H]3[C@@H](CCC4=CC(=O)CC[C@@]43C)[C@@H]1CC[C@@H]2C(=O)CO` belongs “inactive”; to `CN(C)CCN(Cc1cccs1)c1ccccn1`, “inactive”.
Turning to `CC(C)OC(=O)C(C)(C)Oc1ccc(C(=O)c2ccc(Cl)cc2)cc1`, the Potency entry was “inactive”.
The same measure, in the same setting: in the case of `CN1C(C(=O)Nc2ccccn2)=C(O)c2ccccc2S1(=O)=O` it was “inactive”; in that of `O=C(Nc1ccc([N+](=O)[O-])cc1Cl)c1cc(Cl)ccc1O`, “inactive”; in that of `CC(C(=O)O)c1cccc(C(=O)c2ccccc2)c1` (stereo not given), “inactive”.
With `COc1cccc2c1C(=O)c1c(O)c3c(c(O)c1C2=O)C[C@@](O)(C(=O)CO)C[C@@H]3O[C@H]1C[C@H](N)[C@H](O)[C@H](C)O1`, the Potency entry is “inactive”.
With `C#C[C@]1(O)CC[C@H]2[C@@H]3CCC4=Cc5oncc5C[C@]4(C)[C@H]3CC[C@@]21C`, the Potency result is “inactive”.
As for `Cc1ccc(C(=O)c2cc(O)c(O)c([N+](=O)[O-])c2)cc1`, the PLD induction is 0.47% [at 7.66 µM] (inactive).
For the molecule `O=CCCCC=O`, the Potency entry is “inactive”.
For `Cn1cnc([N+](=O)[O-])c1Sc1ncnc2nc[nH]c12`, the Potency entry is “inactive”.
With `Cc1ccc2c(n1)Oc1ccc(C(C)C(=O)OCC(=O)N(C)C)cc1C2` (stereo not given), the Potency entry is “inactive”.
Consider `Cc1ncc[nH]1`, for which the Potency entry is “inactive”.
Take `Oc1ccc(O)cc1`: the Potency entry is “inactive”.
Same read-out and setting: in the case of `COc1ccc(C(=O)CC(=O)c2ccc(C(C)(C)C)cc2)cc1` it was “inactive”; in that of `CN(C)c1nc(N(C)C)nc(N(C)C)n1`, “inactive”.
For the molecule `CC(=O)Oc1ccccc1C(=O)Nc1ncc([N+](=O)[O-])s1`, the Potency entry is “inactive”.
On to `O=C(/C=C/c1ccccc1)OCc1ccccc1`, for which the Potency result was “inactive”.
As for `O=C(c1ccc(OCCN2CCCCC2)cc1)c1c(-c2ccc(O)cc2)sc2cc(O)ccc12`, the Potency result is “inactive”.
Consider `CC1=CCC(C(C)(C)O)CC1` (stereo not given), for which the Potency result is “inactive”.
As for `O=S(=O)(O)c1ccc(O)cc1`, the Potency entry is “inactive”.
Consider `O=C(O)c1ccccc1Nc1cccc(C(F)(F)F)c1`, for which the Potency entry was “inactive”.
Still for that read-out and setting: in the case of `CCCC(=O)O` it was “inactive”; in that of `Nc1ccccc1N`, “inactive”.
